Reference: PubChem BioAssay AID1159580 (chemical genetic matrix, 2015)
The campaign covered roughly 5,500 compounds. About 2,000 (36%) were called active. Not shown: some 18% with an inconclusive outcome. Rule as the data show it: active = normalized growth mostly below about 0.91 (no sharp cut-off); inconclusive = no clear call, values can overlap the other calls; inactive = mostly above about 0.92. This is one part of the list.

Test: chemical genetic growth profiling, strain panel (AID 1159580);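 also: tested at 20 µM; growth read once vehicle control cultures reached saturation at 30 °C; 1 = growth at the plate median or of vehicle wells; lower values mean less growth of the strain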
Settings: growth OD
[1] = S. cerevisiae deletion strains, locus YAL013W, strain DEP1, stronger effect = lower value
[2] = S. cerevisiae deletion strains, locus YBR229C, strain ROT2, stronger effect = lower value
[3] = S. cerevisiae deletion strains, locus YDL101C, strain DUN1, stronger effect = lower value
[4] = S. cerevisiae deletion strains, locus YDR150W, strain NUM1, stronger effect = lower value
[5] = S. cerevisiae deletion strains, locus YEL061C, strain CIN8, stronger effect = lower value
[6] = S. cerevisiae deletion strains, locus YGR078C, strain PAC10, stronger effect = lower value
[7] = S. cerevisiae deletion strains, locus YGR229C, strain SMI1, stronger effect = lower value
[8] = S. cerevisiae deletion strains, locus YHR030C, strain SLT2, stronger effect = lower value
[9] = S. cerevisiae deletion strains, locus YHR087W, strain rtc3, stronger effect = lower value
[10] = S. cerevisiae deletion strains, locus YJL187C, strain SWE1, stronger effect = lower value
[11] = S. cerevisiae deletion strains, locus YJR043C, strain POL32, stronger effect = lower value
[12] = S. cerevisiae deletion strains, locus YJR075W, strain HOC1, stronger effect = lower value
[13] = S. cerevisiae deletion strains, locus YKL190W, strain CNB1, stronger effect = lower value
[14] = S. cerevisiae deletion strains, locus YLR039C, strain RIC1, stronger effect = lower value
[15] = S. cerevisiae deletion strains, locus YLR058C, strain SHM2 (second series), stronger effect = lower value
[16] = S. cerevisiae deletion strains, locus YLR085C, strain ARP6, stronger effect = lower value
[17] = S. cerevisiae deletion strains, locus YLR262C, strain YPT6, stronger effect = lower value
[18] = S. cerevisiae deletion strains, locus YML094W, strain GIM5, stronger effect = lower value
[19] = S. cerevisiae deletion strains, locus YMR219W, strain ESC1, stronger effect = lower value
[20] = S. cerevisiae deletion strains, locus YMR263W, strain SAP30, stronger effect = lower value
[21] = S. cerevisiae deletion strains, locus YNL153C, strain GIM3, stronger effect = lower value
[22] = S. cerevisiae deletion strains, locus YNL298W, strain CLA4 (second series), stronger effect = lower value
[23] = S. cerevisiae deletion strains, locus YNL322C, strain KRE1, stronger effect = lower value
[24] = S. cerevisiae deletion strains, locus YNR030W, strain Alg12, stronger effect = lower value
[25] = S. cerevisiae deletion strains, locus YPL055C, strain LGE1, stronger effect = lower value
[26] = S. cerevisiae deletion strains, locus YPL241C, strain CIN2, stronger effect = lower value
[27] = S. cerevisiae deletion strains, locus YPR135W, strain CTF4, stronger effect = lower value
[28] = S. cerevisiae strains, strain wild type, stronger effect = lower value

Measured: normalized growth

O=C(Nc1ccccc1)N1CCN(C(c2ccccc2)c2ccccc2)CC1
inactive: [1] 0.988 | [2] 0.992 | [3] 0.994 | S. cerevisiae deletion strains, locus YDL134C, strain PPH21, stronger effect = lower value 1.01 | [4] 1 | [5] 0.997 | [6] 1 | [7] 1 | [8] 0.963 | [9] 0.993 | [10] 1.01 | [11] 0.978 | [12] 1.02 | [13] 0.989 | [14] 0.992 | [15] 0.991 | [16] 1.06 | [17] 0.985 | [18] 1.04 | [19] 1.01 | [20] 0.989 | [21] 0.994 | [22] 0.966 | [23] 1 | [24] 0.986 | [25] 1.08 | [26] 1.03 | [27] 0.902 | [28] 0.973

O=C(Nc1cc2ccccc2s1)N1CCN(Cc2c(F)cccc2Cl)CC1
inactive: S. cerevisiae deletion strains, locus YAR019C, strain CDC15, stronger effect = lower value 0.994 | S. cerevisiae deletion strains, locus YBL105C, strain PKC1, stronger effect = lower value 0.974 | S. cerevisiae deletion strains, locus YBR135W, strain CKS1, stronger effect = lower value 0.986 | S. cerevisiae deletion strains, locus YBR136W, strain MEC1, stronger effect = lower value 0.973 | S. cerevisiae deletion strains, locus YBR160W, strain CDC28, stronger effect = lower value 0.972 | S. cerevisiae deletion strains, locus YDL017W, strain CDC7, stronger effect = lower value 0.983 | S. cerevisiae deletion strains, locus YDL028C, strain MPS1, stronger effect = lower value 0.988 | [3] 0.982 | S. cerevisiae deletion strains, locus YDL108W, strain KIN28, stronger effect = lower value 0.989 | S. cerevisiae deletion strains, locus YDL132W, strain cdc53, stronger effect = lower value 0.983 | S. cerevisiae deletion strains, locus YDL214C, strain PRR2, stronger effect = lower value 0.938 | S. cerevisiae deletion strains, locus YDR052C, strain DBF4, stronger effect = lower value 0.986 | S. cerevisiae deletion strains, locus YDR054C, strain cdc34, stronger effect = lower value 0.968 | S. cerevisiae deletion strains, locus YDR226W, strain ADK1, stronger effect = lower value 0.979 | S. cerevisiae deletion strains, locus YDR477W, strain SNF1, stronger effect = lower value 0.943 | S. cerevisiae deletion strains, locus YER123W, strain YCK3, stronger effect = lower value 0.946 | S. cerevisiae deletion strains, locus YER133W, strain GLC7, stronger effect = lower value 0.95 | S. cerevisiae deletion strains, locus YFL009W, strain cdc4, stronger effect = lower value 0.981 | S. cerevisiae deletion strains, locus YFL029C, strain CAK1, stronger effect = lower value 0.984 | S. cerevisiae deletion strains, locus YFR003C, strain YPI1, stronger effect = lower value 0.983 | S. cerevisiae deletion strains, locus YFR019W, strain FAB1, stronger effect = lower value 0.958 | S. cerevisiae deletion strains, locus YFR028C, strain CDC14, stronger effect = lower value 0.988 | S. cerevisiae deletion strains, locus YGR040W, strain KSS1, stronger effect = lower value 0.925 | S. cerevisiae deletion strains, locus YGR052W, strain FMP48, stronger effect = lower value 0.986 | S. cerevisiae deletion strains, locus YGR092W, strain DBF2, stronger effect = lower value 0.972 | [8] 0.938 | S. cerevisiae deletion strains, locus YHR079C, strain IRE1, stronger effect = lower value 0.934 | S. cerevisiae deletion strains, locus YHR082C, strain KSP1, stronger effect = lower value 0.982 | S. cerevisiae deletion strains, locus YHR205W, strain SCH9, stronger effect = lower value 0.972 | S. cerevisiae deletion strains, locus YIL147C, strain SLN1, stronger effect = lower value 0.982 | S. cerevisiae deletion strains, locus YJL095W, strain BCK1, stronger effect = lower value 0.927 | S. cerevisiae deletion strains, locus YJL128C, strain PBS2, stronger effect = lower value 0.965 | S. cerevisiae deletion strains, locus YJL157C, strain FAR1, stronger effect = lower value 0.913 | S. cerevisiae deletion strains, locus YJR016C, strain ILV3, stronger effect = lower value 0.997 | S. cerevisiae deletion strains, locus YJR066W, strain TOR1 (second series), stronger effect = lower value 0.904 | S. cerevisiae deletion strains, locus YJR066W, strain TOR1, stronger effect = lower value 0.979 | S. cerevisiae deletion strains, locus YKL048C, strain ELM1, stronger effect = lower value 0.983 | S. cerevisiae deletion strains, locus YKL067W, strain YNK1, stronger effect = lower value 0.946 | S. cerevisiae deletion strains, locus YKL101W, strain HSL1, stronger effect = lower value 0.918 | S. cerevisiae deletion strains, locus YKL193C, strain SDS22, stronger effect = lower value 0.986 | S. cerevisiae deletion strains, locus YKL203C, strain TOR2, stronger effect = lower value 0.975 | S. cerevisiae deletion strains, locus YLR133W, strain CKI1, stronger effect = lower value 0.928 | S. cerevisiae deletion strains, locus YLR403W, strain SFP1, stronger effect = lower value 0.906 | S. cerevisiae deletion strains, locus YML070W, strain DAK1, stronger effect = lower value 0.915 | S. cerevisiae deletion strains, locus YMR001C, strain CDC5, stronger effect = lower value 0.984 | S. cerevisiae deletion strains, locus YMR205C, strain PFK2 (second series), stronger effect = lower value 0.95 | S. cerevisiae deletion strains, locus YMR277W, strain FCP1, stronger effect = lower value 0.983 | S. cerevisiae deletion strains, locus YNL006W, strain LST8, stronger effect = lower value 0.989 | S. cerevisiae deletion strains, locus YNL020C, strain ARK1, stronger effect = lower value 0.928 | S. cerevisiae deletion strains, locus YNL161W, strain CBK1, stronger effect = lower value 0.988 | S. cerevisiae deletion strains, locus YNL183C, strain NPR1, stronger effect = lower value 0.944 | S. cerevisiae deletion strains, locus YNL207W, strain RIO2, stronger effect = lower value 0.976 | S. cerevisiae deletion strains, locus YNL222W, strain SSU72, stronger effect = lower value 0.988 | S. cerevisiae deletion strains, locus YNL307C, strain MCK1 (second series), stronger effect = lower value 0.961 | S. cerevisiae deletion strains, locus YOL078W, strain AVO1, stronger effect = lower value 0.982 | S. cerevisiae deletion strains, locus YOL136C, strain PFK27, stronger effect = lower value 0.911 | S. cerevisiae deletion strains, locus YOR061W, strain CKA2, stronger effect = lower value 0.952 | S. cerevisiae deletion strains, locus YOR119C, strain RIO1, stronger effect = lower value 0.993 | S. cerevisiae deletion strains, locus YOR231W, strain MKK1, stronger effect = lower value 0.877 | S. cerevisiae deletion strains, locus YOR329C, strain SCD5, stronger effect = lower value 0.972 | S. cerevisiae deletion strains, locus YPL031C, strain PHO85, stronger effect = lower value 0.942 | S. cerevisiae deletion strains, locus YPL153C, strain RAD53, stronger effect = lower value 0.917 | S. cerevisiae deletion strains, locus YPL204W, strain HRR25, stronger effect = lower value 0.915 | S. cerevisiae deletion strains, locus YPL209C, strain IPL1, stronger effect = lower value 0.976 | S. cerevisiae deletion strains, locus YPL256C, strain CLN2, stronger effect = lower value 0.888 | S. cerevisiae deletion strains, locus YPR025C, strain CCL1, stronger effect = lower value 0.986 | S. cerevisiae deletion strains, locus YPR106W, strain ISR1, stronger effect = lower value 0.962 | S. cerevisiae deletion strains, locus YPR111W, strain DBF20, stronger effect = lower value 0.962 | S. cerevisiae deletion strains, strain NNK1, stronger effect = lower value 0.972 | S. cerevisiae deletion strains, strain TSCII, stronger effect = lower value 0.986
active: S. cerevisiae deletion strains, locus YLR113W, strain HOG1, stronger effect = lower value 0.853

O=C1C(c2ccc(Br)cc2)=C(O)c2ccccc21
inactive: [1] 0.981 | [3] 0.953 | [4] 0.958 | [5] 0.99 | [7] 0.952 | [8] 0.849 | [11] 0.978 | [13] 0.983 | [14] 0.974 | [16] 0.982 | [17] 0.957 | [18] 0.983 | [20] 1.02 | [21] 0.966 | [22] 0.994 | [24] 0.989 | S. cerevisiae deletion strains, locus YOL006C, strain TOP1, stronger effect = lower value 1.01 | [25] 0.928 | [26] 1.03 | [27] 0.942 | [28] 0.979
active: [2] 0.912 | [6] 0.915 | [9] 0.868 | [10] 0.913 | [12] 0.851 | [15] 0.893 | [19] 0.896 | [23] 0.938
